# Several values for one entry are separate records, joined by “and”; a condition that tells them apart may be missing. Equal entries are not always repeated. Hit rate of the full screen: of about 390,000 compounds, about 820 (0.21%) were called active. Another 3% or so got no clear call; they are omitted. This is one part of a sample in which actives are shown more often than they occur. Calls come from the whole dose curve; as a rule, active = well fitted inhibition curve with a large enough effect; inconclusive = small, poorly fitted or top-dose-only effect, or another doubt; inactive = no such curve, though single readings can be large or run the other way. The source holds several records for some structures; these can differ, active in one and inactive in another.
# Target: Histone acetyltransferase KAT2A (Homo sapiens) (UniProt Q92830)
# Sequence (Q92830 whole entry, looked up): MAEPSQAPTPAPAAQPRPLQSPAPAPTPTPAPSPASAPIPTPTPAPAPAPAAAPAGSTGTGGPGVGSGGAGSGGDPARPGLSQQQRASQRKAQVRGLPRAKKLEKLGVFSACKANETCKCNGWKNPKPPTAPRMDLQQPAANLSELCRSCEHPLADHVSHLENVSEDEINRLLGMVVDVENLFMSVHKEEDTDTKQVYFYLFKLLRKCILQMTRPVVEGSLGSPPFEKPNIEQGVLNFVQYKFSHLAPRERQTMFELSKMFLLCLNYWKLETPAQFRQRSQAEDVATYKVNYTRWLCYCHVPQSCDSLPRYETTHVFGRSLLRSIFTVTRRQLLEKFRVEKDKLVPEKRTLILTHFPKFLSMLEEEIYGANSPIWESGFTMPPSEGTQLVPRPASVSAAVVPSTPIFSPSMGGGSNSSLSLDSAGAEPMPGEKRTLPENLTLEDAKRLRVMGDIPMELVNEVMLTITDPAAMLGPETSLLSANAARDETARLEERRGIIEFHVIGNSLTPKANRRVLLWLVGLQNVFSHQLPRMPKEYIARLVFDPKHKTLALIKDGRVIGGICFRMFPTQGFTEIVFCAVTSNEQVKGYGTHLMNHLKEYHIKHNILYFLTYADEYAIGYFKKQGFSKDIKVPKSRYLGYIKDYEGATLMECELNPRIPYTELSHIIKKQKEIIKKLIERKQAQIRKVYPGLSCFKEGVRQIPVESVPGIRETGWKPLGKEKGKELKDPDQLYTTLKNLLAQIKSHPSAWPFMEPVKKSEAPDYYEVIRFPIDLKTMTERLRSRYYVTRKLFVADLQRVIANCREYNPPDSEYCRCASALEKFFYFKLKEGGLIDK
# Test: qHTS Assay for Inhibitors of GCN5L2
# Conditions: GCN5L2 HAT assay, ThioGlo1 CoA-SH fluorescence; series mostly up to 58.9 µM; activity change, negative = inhibition: at the top concentration
# Excerpt: Histone acetyltransferase (HAT) enzymes transfer a […] group from acetyl-coenzyme A to the epsilon-amino group of conserved lysine residues of N-terminal histone tails. Acetylation results in charge neutralization of this positively charged amino acid, decreasing interactions with the […] backbone and making the DNA more accessible for transcription. HATs have been recognized as an emerging drug target for treatment of cancer, diabetes, asthma, chronic obstructive pulmonary disease, cardiac disease, and viral infection. Protein identified with HAT activity include the […] like 2 (GCN5L2, a.ka. Histone acetyltransferase KAT2A) which acetylates histone H3 at Lys9, 14, 18, 13, and to lesser extent histones H4 and H2B. This activates transcription of the gene by modulating chromatin structure and installing the acetyllysine recognition mark for bromodomain-containing coactivator proteins.
# A quantitative high throughput screen was developed to identify small molecule inhibitors. The assay is based on the principle that it measures formation of reduced CoA with the pro-fluorescent maleimide derivative ThioGlo1 that becomes fluorescent upon reaction with the free thiol of CoA.
# A large number of artifacts are expected in this primary screen, compounded by the assay format (fluorescent artifacts) and by the high top concentration tested for each substance. This BioAssay data deposition should be used with caution, and counterscreen and secondary assay validation is essential since very few actives from the primary screen are expected to be true inhibitors of GCN5L2.
# [2] Yasgar, et al. Compound Management for Quantitative High-Throughput Screening. JALA. 2008 Apr;13(2):79-89.
# [3] Inglese, et al. Quantitative high-throughput screening: a titration-based approach that efficiently identifies biological activities in large chemical libraries. Proc Natl Acad Sci. 1;103(31):11473-8. 2006. PMID: 16864780
# NIH Molecular Libraries Probe Production Network [MLPCN]
# NIH Chemical Genomics Center [NCGC]
# Structural Genomics Consortium (SGC)
# To each well of a 1,536w plate, 3ul of GCN5L2 (final concentration 20nM, in 50mM HEPES, 0.1mM EDTA (pH 7.5), 0.01% Tween-20 buffer) are added using a Kalypsys dispenser. Only buffer is added to some wells as a control. A Kalypsys pin-tool transferred 23nl of library compound solution in DMSO to each well, as well as the control inhibit garcinol. . Following a 15 min incubation of enzyme with compounds at room temperature, 1ul mixture of ThioGlo1 (50uM final), H3(1-25) peptide (75uM final), and Acetyl-CoA (70uM final) is added. Plates are read immediately on the ViewLux (PerkinElmer) (Ex340nm/Em540nm) for a 0 min read, incubated for 20 min at room temperature, and read again on the ViewLux with the same settings. The initial read was carried out to identify compounds that are potentially fluorescent.
# % is set by controls: 0 for no effect and ±100 for the full control effect; potency is the fitted concentration of half-maximal effect.
Structure (SMILES),"activity change, negative = inhibition",Potency
Nc1ccc(-c2ccc(N)c(N)c2)cc1N,-7.25% (inactive),–
CC(=O)Oc1ccccc1C(=O)Nc1ncc([N+](=O)[O-])s1,-3.77% (inactive),–
Cc1cccc2c3c(ccc12)C1=C(C(=O)C3=O)C(C)CO1 (stereo not drawn),–,31.6 µM (active)
NCCc1c[nH]c2ccc(O)cc12,–,inactive and 11.2 µM (active)
CCN(CC)c1nc(C)cc(OP(=S)(OC)OC)n1,–,inactive
CCCCC/C=C\C/C=C\C/C=C\C=C\[C@H](CCCC(=O)O)OO,9.21% (inactive),–
C[C@@H]1C[C@H]2CC[C@H](O2)[C@H](C)C(=O)O[C@@H](C)C[C@@H]2CC[C@@H](O2)[C@@H](C)C(=O)O[C@H](C)C[C@H]2CC[C@H](O2)[C@H](C)C(=O)O[C@@H](C)C[C@@H]2CC[C@@H](O2)[C@@H](C)C(=O)O1,41.3% (inactive),–
CCCCCCCCCCCCCC(=O)O[C@@H]1[C@@H](C)[C@@]2(O)[C@@H](C=C(CO)C[C@]3(O)C(=O)C(C)=C[C@@H]23)[C@@H]2C(C)(C)[C@]12OC(C)=O,2.06% (inactive),–
COC(=O)N1C(c2ccccc2)C1c1ccccc1 (stereo not drawn),0.274% (inactive),–
CC[C@@H]1CN2CC[C@@H]1C[C@H]2[C@H](O)c1ccnc2ccc(OC)cc12,-9.14% (inactive),–
CNCC[C@H](Oc1ccc(C(F)(F)F)cc1)c1ccccc1,–,inactive and 8.91 µM (active)
Cc1cccc2c(CCN)c[nH]c12,-2.68% (inactive),–
CN[C@@H]1C[C@H]2O[C@@](C)([C@@H]1OC)n1c3ccccc3c3c4c(c5c6ccccc6n2c5c31)C(=O)NC4,4.47% [at 12.7 µM] (inactive),–
COc1ccccc1-c1[se]c2ccccc2c1I,-12.9% (inactive),–
CCCCCCCCCCCCN=C(N)N,0.337% (inactive),–
C[C@H]1C/C=C/[C@@H]2[C@@H]3O[C@]3(C)[C@@H](C)[C@H]3[C@H](Cc4ccccc4)NC(=O)[C@]32OC(=O)O/C=C/[C@](C)(O)C1=O,3.33% (inactive),–
CCCN(C/C=C/I)C1CCc2ccc(O)cc2C1 (stereo not drawn),-0.627% (inactive),–
N#Cc1c(Cl)c(Cl)c(Cl)c(C#N)c1Cl,-13.8% (inactive),–
N#Cc1cc(Br)c(O)c(Br)c1,-21.5% (inactive),–
O=C1CCc2cccc3c2N1CC3,7.32% (inactive),–
CC(C)=CCC[C@]1(C)[C@@H](CC=C(C)C)C[C@@]2(CC=C(C)C)C(=O)[C@]1(C(=O)C(C)C)C(=O)C(CC=C(C)C)=C2O,–,28.2 µM (active)
c1ccc(N2CC[C@@]3(CCCNC3)C2)nc1,7.24% (inactive),–
COc1ccc2[nH]cc(CCNCc3ccc(Br)cc3)c2c1,1.22% (inactive),–

# — PubChem BioAssay AID504327 (National Center for Advancing Translational Sciences (NCATS), 2011)
